According to PubChem BioAssay (NCI):
Compounds without any hit were thinned out: in the full panel of roughly 83,000, 20% have a hit.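 Cell lines were cultured in 96-well plates, exposed to a single compound concentration, and assessed for percent growth 48 hours later.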 Unmarked numbers belong to inactive results. The source made the active and inactive calls. The calls were made as follows: active = growth percent below 10; inactive = the rest.

system: HL-60(TB) leukemia; test: NCI-60 one-dose screen, 48 h (100 = growth as untreated, 0 = no growth, -100 = all killed); conditions: 10 µM unless noted

SMILES | growth
COc1ccc2nc3cc(Cl)ccc3c(N3CCN(c4ccnc(N5CCN(C)CC5)n4)CC3)c2c1 | 29.8%
O=c1c2cc(Cl)ccc2oc2ccc(OCCCCCN3CCCCC3)cc12 | 38.5%
COc1ccc(NC(=O)c2sc3nc4c(cc3c2N)CCCC4)cc1 | -14.6% (active)
CC1(C)CCC(S(=O)(=O)c2ccc3c(c2)/C(=N\O)c2cc(S(=O)(=O)N4CCN(c5ccc(F)cc5O)CC4)ccc2-3)CC1 | -70.7% (active)
Cc1cccc(N=NC(=S)NNc2cccc(C)c2)c1 | 101%
CC(C)(CC(=O)O)CC(=O)O | 103%
NC(N)=NC(N)=NCCCc1ccco1 | 83.1%
COC(=O)c1c2c(c(C)[n+]([O-])c1C)C(=O)C=C(NCc1ccc(F)c(Cl)c1)C2=O | -28.9% (active)
COc1cc(C2C3=C(COC3=O)Nc3cc4c(cc32)OCO4)cc2c1OCO2 (configuration not stated) | -8.91% (active)
CC(C)c1cccc(C#N)c1 | 112%
COc1cc(/C=C/C(=O)N2CCN(C(=O)c3cc(OC)c(OC)c(OC)c3)CC2)ccc1OCCCOc1cc2c(cc1OC)C(=O)N1CCC[C@H]1C=N2 | -28% (active)
CC(=O)N(C(C)=O)c1ccc(C)cc1 | 92.9%
O=S(=O)(Nc1ccc(I)cc1F)c1ccc(-c2cnc(C3CC3)o2)cc1 | 17.1%
COc1cc2c(c3c1c(=O)c1cccc(F)c1n3C)C=CC(C)(C)O2 | 100%
COc1ccc(Nc2ccc3ccccc3c2)cc1 | 91.3%
O=[N+]([O-])c1ccc2ncccc2c1Cl | 11.6%
C=C1CCC2C3(C)COC(C)(C)OC3CCC2(C)C1C/C=C1/C(=O)OCC1Oc1ccccc1OC (configuration not stated) | 38.6%
O=c1[nH]nc(-c2ccccc2)c2sc3ncc(-c4ccc(Br)cc4)n3c12 | 12.7%
c1ccc2[nH]c(-c3ccc(Nc4nc(N5CCCC5)nc5[nH]ncc45)cc3)nc2c1 | -32.8% (active)
Cn1cc(-c2nonc2-c2c[nH]c3ccc(F)cc23)c2cccnc21 | 91.7%
CCC(C)C1NC(=O)c2nc(oc2-c2ccccc2)-c2csc(n2)-c2csc(n2)-c2nc(oc2C)-c2coc(n2)CNC(=O)C(C(C)CC)NC1=O (configuration not stated) | -69.7% (active)
CN(C)CC(C)(C)C(=O)/C=C/c1ccccc1 | -15.3% [25 µM] (active)
N#CC1(C#N)C2=C(CCCC2)NC(c2c(F)cccc2Cl)C1(C#N)C#N (configuration not stated) | 6.9% (active)
Cc1cccc(/C=C2\N=C(c3ccccc3)N(c3ccc(S(N)(=O)=O)cc3)C2=O)c1 | 92.7%
CSc1nnc(C2=CC(=O)c3ccccc3C2=O)n1-c1ccccc1 | 4.64% (active)
Oc1c(Br)cc(Br)c2ccc(Cn3cc(-c4ccc(C(F)(F)F)cc4)nn3)nc12 | -5.83% (active)
Cc1nc2sccn2c1-c1csc(Nc2cccc(Cl)c2C)n1 | 36.4%
